Compounds without any hit were thinned out: in the full panel of roughly 83,000, 20% have a hit.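 Compound tested at a single concentration for 48 hours in 96-well plates; a percent growth value below 10 was scored as active.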 Calls of active or inactive are those of the source.
test system: UO-31 renal; assay: NCI-60 one-dose screen, 48 h (100 = growth as untreated, 0 = no growth, -100 = all killed); conditions: 10 µM unless noted
Description: Growth inhibition of the UO-31 human tumor cell line is measured as a screen for anti-cancer activity. Cells are grown in 96 well plates and exposed to the test compound for 48 hours. Compounds are tested at a single concentration, which is 10^-5 M for most compounds. The reported endpoint is percent growth (GI% or GIPRCNT), where numbers from 0 - 100% represent growth inhibition, and numbers from -100% - 0 represent cell death. For example, a value of 40 represents 60% growth inhibition. A value of 0 means no net growth occurred over the course of the experiment. A value of -40 indicates 40% of cells at the beginning of the experiment died by the end of the experiment. A value of -100 means all cells are dead at the end of the experiment.
NCI-60 Human Tumor Cell Lines Screen was performed using the standard one-dose NCI protocol, which is described in more detail at https://dtp.cancer.gov/discovery_development/nci-60/default.htm.
Compounds with GIPRCNT values below 10 were considered active. Activity score was based on GIPRCNT using the following formula: […]
Score is 0 for GIPRCNT values of 100 or above, 50 for GIPRCNT values of 0, and 100 for GIPRCNT values of -100.

| Structure (SMILES) | growth |
| --- | --- |
| CC(=O)O[C@H]1[C@H](CC#CC#CC[C@@H]2C[C@]3(C)[C@H]4CC=C5[C@H]6[C@@H](C)[C@H](C)CC[C@]6(C(=O)NCCCCCCCCN)CC[C@@]5(C)[C@]4(C)CC[C@H]3C(C)(C)[C@H]2OC(C)=O)C[C@]2(C)[C@H]3CC=C4[C@H]5[C@@H](C)[C@H](C)CC[C@]5(C(=O)NCCCCCCCCN)CC[C@@]4(C)[C@]3(C)CC[C@H]2C1(C)C | 73.7% (inactive) |
| NS(=O)(=O)c1ccc(N2N=C(c3ccc(Br)cc3)CC2c2cn(-c3ccccc3)nc2-c2ccc(Cl)cc2)cc1 (stereo not given) | 58.3% (inactive) |
| COc1ccc(-c2nsc3c2NC(=O)CC3c2ccc3c(c2)OCO3)cc1 (stereo not given) | 33.6% (inactive) |
| N#Cc1ccc(NC(=O)Nc2nc3ccc(OC(F)(F)F)cc3s2)cc1 | -2.76% (active) |
| CN=C1C=C/C(=N/N=c2/ccn(O)cc2C)C=C1C | 77.6% (inactive) |
| O=C1Cc2c([nH]c3ccc([N+](=O)[O-])cc23)-c2ccccc2N1 | 4.74% (active) |
| Nc1nonc1-c1nc2ccccc2n1Cc1ccc(F)cc1 | 42.9% (inactive) |
| Cc1ccc2oc(=O)cc(-c3nc4ccc([N+](=O)[O-])cc4[nH]3)c2c1 | 51.7% (inactive) |
| CC(=O)N(C)c1ccc(Nc2cc(C)[nH]c3ccc4ncnc4c23)cc1 | 72.6% (inactive) |
| Cc1nc2ccc(Nc3nc(Cl)nc(N4CCOCC4)n3)cc2n1Cc1ccccc1 | 73.8% (inactive) |
| O=C(Nc1ccc(OS(=O)(=O)c2ccc(F)cc2)cc1)C12CC3CC(CC(C3)C1)C2 | 83.8% (inactive) |
| Cc1ccc(O)c(Cc2ccccc2)c1 | 84% (inactive) |
| Cn1c(=O)c2[nH]c(Cc3ccc4c(c3)OCO4)nc2n(C)c1=O | 93.5% (inactive) |
| C#CC[C@@H]1C[C@]2(C)[C@H]3CC=C4[C@H]5[C@@H](C)[C@H](C)CC[C@]5(C(=O)NCCCCCCCCN)CC[C@@]4(C)[C@]3(C)CC[C@H]2C(C)(C)[C@H]1OC(C)=O | 67.2% (inactive) |
| CO[C@@]12[C@@H]3NC3CN1C1=C(C(=O)C(N)=C(C)C1=O)[C@@H]2COC(N)=O (stereo not given in full) | 5.54% (active) |
| O=C1/C(=C\c2cccn2Cc2ccc(F)cc2)c2ccccc2N1c1c(Cl)cccc1Cl | 51.8% (inactive) |
| Cc1ccc(N2C3c4ccccc4N(S(=O)(=O)c4ccc(C)cc4)C2c2ccccc2N3S(=O)(=O)c2ccc(C)cc2)cc1 | 91.1% (inactive) |
| CC(C)N1CCN(c2ccncc2S(=O)(=O)N2CCN(C)CC2)CC1 | 87.3% (inactive) |
| CCCCCCCCCCCCCCCC1=NCC[N+]1(CCO)CCO | 42.1% (inactive) |
| COC(=O)C(C)NC1=C(Cl)C(=O)C(NC(C)C(=O)OC)=C(Cl)C1=O (stereo not given) | 89.8% (inactive) |

| Structure (SMILES) | growth |
| --- | --- |
| COc1cccc(NC(=O)c2c(-c3ccccc3)c(-c3ccccc3)n[nH]c2=O)c1 | 86.7% (inactive) |
| COc1ccc(NC(=O)c2ccc(C(F)(F)F)nc2Nc2ccc(Cl)cc2C)cc1Cl | 9.94% (active) |
| CC(=O)c1c(C)nc(-c2cc(C)cc(Cl)c2)nc1-c1cccc(Oc2ccccc2)c1 | 85.2% (inactive) |
| Clc1cn2cc(-c3ccc(Cl)c(Cl)c3Cl)nc2s1 | 79.2% (inactive) |
| Cc1cc(C)c([O-])c(CN(C)CCN(C)Cc2cc(C)cc(C)c2[O-])c1.O=C([O-])c1cccc(C(=O)[O-])n1.[Ti+4] | -9.59% (active) |
| NC(=O)c1noc(C(=O)c2ccccc2)c1N | 90.2% (inactive) |
| COc1ccc(C2=Nn3c(nnc3-c3ccc(Cl)cc3N)SC2)cc1 | 83.4% (inactive) |
| CCN(CC)Cc1cc(Nc2nc(NC3CCC(N(C)C)CC3)c3ccccc3n2)ccc1OC (stereo not given) | 73.3% (inactive) |
| O=C1OCC2=C1C(c1cccc(Br)c1)c1cc3c(cc1N2CCO)OCCO3 (stereo not given) | 18.1% (inactive) |
| COc1cc(C2Nc3ccccc3S2)cc(CN2CCOCC2)c1O (stereo not given) | 45.6% (inactive) |
| FC(F)(F)c1ccc(/C=N/Nc2nnc3n2N=C(c2ccc(Cl)cc2)CS3)cc1 | 39.7% (inactive) |
| COc1ccc(C(=O)C(CN(C)C)c2ccccc2)cc1 (stereo not given) | -18.7% (active) |
| Cc1ccc(CSCc2ccc(C(=O)NC3CC3)o2)cc1 | 74.7% (inactive) |
| CCCCn1c(C)nc2ccc(Nc3nc(Cl)nc4nc[nH]c34)cc21 | 57.8% (inactive) |
| O=c1cc(-c2ccc3c(c2)OCCO3)oc2cc(Cl)ccc12 | -72.2% (active) |
| FC1(F)CCN(Cc2c[nH]c3cc(Cl)ccc23)C[C@H]1CCc1ccccc1 | 42% (inactive) |
| COc1ccc2c(c1)CCCC21C(=O)Nc2c(Cl)cccc21 (stereo not given) | 82.8% (inactive) |
| CN1CCN(Cc2ccc(NC(=O)c3cncc(C#Cc4cnc5cccnn45)c3)cc2C(F)(F)F)CC1 | 0.419% (active) |
| COc1ccc(-c2nc(-c3cc(OC)cc(OC)c3)[nH]c2-c2ccc(OC)cc2)cc1 | 36.1% (inactive) |
| CC(C)N=C1CCCC1C(=S)SSC(=S)C1CCCC1=NC(C)C (stereo not given) | 54.3% (inactive) |

From PubChem BioAssay (NCI)
